Source: PubChem (ICCB-Longwood Screening Facility, Harvard Medical School)
A selection: hits, their analogues and other compounds. The true share with any hit is near 1.4%.
MbtI inh: MbtI salicylate synthase inhibitors, primary screen, biochemical, fluorescence intensity; P9WFX0; purified MbtI enzyme, fluorescence intensity read-out; inhibition, % (test concentration not listed); actives 0.89% (n = 100,000); AID 493033, 2011; in the data active = inhibition mostly above about 56%, no sharp cut-off; inactive = mostly below about 77%
MenB inh: M. tuberculosis MenB inhibitors, primary screen, biochemical, absorbance; 1,4-dihydroxy-2-naphthoyl-CoA synthase (Mycobacterium tuberculosis (strain ATCC 25618 / …; MenB enzyme assay, absorbance read-out; inhibition, % (concentration not given with the values); actives 0.43% (n = 100,000); in the data active = inhibition above about 21%, passing the limit was not always enough
PV pol inh: poliovirus RdRp elongation inhibitors, primary screen, biochemical, fluorescence polarization, total intensity; Genome polyprotein (Poliovirus type 1 (strain Mahoney)), P03300; poliovirus polymerase elongation; active compounds read low; % elongation, % (compound at 16.7 µg/mL); actives 0.66% (n = 150,000); AID 588519, 2011; in the data active = % elongation below about 90%
Target sequence (P03300 1749-2209 limits assumed): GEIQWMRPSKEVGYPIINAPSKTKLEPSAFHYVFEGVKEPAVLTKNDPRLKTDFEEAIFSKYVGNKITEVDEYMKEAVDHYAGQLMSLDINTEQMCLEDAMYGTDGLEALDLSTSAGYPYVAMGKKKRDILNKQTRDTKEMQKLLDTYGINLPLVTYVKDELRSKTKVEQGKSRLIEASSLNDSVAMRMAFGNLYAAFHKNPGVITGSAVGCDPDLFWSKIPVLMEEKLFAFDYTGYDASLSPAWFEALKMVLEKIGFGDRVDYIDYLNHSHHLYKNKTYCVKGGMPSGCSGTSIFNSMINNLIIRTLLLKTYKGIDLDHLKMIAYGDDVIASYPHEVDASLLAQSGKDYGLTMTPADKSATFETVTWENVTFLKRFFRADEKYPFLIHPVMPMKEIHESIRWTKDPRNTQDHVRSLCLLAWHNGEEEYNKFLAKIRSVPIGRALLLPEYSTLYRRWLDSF
An asterisk follows results filed as active; nt = not tested or not shown.

SMILES | MbtI inh | MenB inh | PV pol inh
CCC(=O)N(c1nnc(SCC(=O)c2c(N)n(C)c(=O)[nH]c2=O)s1)C1CC1 | -5 | -21 | 102
Cc1ccc(N2C(=O)CSC2=S)c(C)c1 | -31 | -41 | 101
CCSc1nnc(NC(=O)c2ccc(=O)n(C)n2)s1 | 11 | 3 | 104
CC(C)OC(=O)Cn1c2ccccc2c2nc3ccccc3nc21 | -12 | -23 | 102
CCN(CC)c1nc2n(c(=S)n1)CCS2 | -2 | 30* | 102
CCS(=O)(=O)N1CCN(S(=O)(=O)c2ccc(C)cc2)CC1 | -18 | -14 | 100
O=C(CN1C(=O)S/C(=C\c2ccco2)C1=O)CN1C(=O)S/C(=C\c2ccco2)C1=O | -7 | -10 | 101
CCOC(=O)CCc1c(CC(=O)OCC)c[nH]c1/C=N/O | -9 | -21 | 50*
CN(CCc1ccccn1)c1nc(C(F)(F)F)nc2ccccc12 | 3 | -4 | 98
O=c1[nH]cnc2sc3c(c12)CCCC3 | 29 | 34* | 101
CCOc1ccc(/C=C/C(=O)Nc2sc3c(c2C(=O)OC)C(C(=O)OC)CC3)cc1 (stereo not given) | nt | nt | 79*
O=C1CN(C(=O)Cn2cc(C(F)(F)F)ccc2=O)c2ccccc2N1 | -17 | 5 | 99
CS(=O)(=O)N(CCc1ccccc1)CC(=O)N1CCOCC1 | 0 | 34* | 102
O=C(NCCc1ccc(C(F)(F)F)cc1)C1CC(=O)N(c2ccc3c(c2)OCCO3)C1 (stereo not given) | -10 | -10 | 105
COc1ccc(CC(=S)N2CCOCC2)cc1 | 37 | 3 | 96
O=C(c1cn[nH]c1C1CCNCC1)N1CCN(c2ccccc2)CC1 | 4 | -1 | 102
Cc1[nH]n(-c2ccc(Cl)cc2)c(=O)c1C=O | 71* | 5 | 100
O=C(NC1CCN(Cc2ccccc2)CC1)c1ccc(Cn2c(=O)c3ccccc3n(Cc3ccc(Cl)cc3)c2=O)cc1 | nt | nt | 99
COc1ccccc1-c1nnc(SCC(=O)c2ccc(F)cc2)n1-c1ccccc1 | nt | nt | 83*
COc1cccc(-c2cc(C(=O)Nc3cccnc3)on2)c1 | -2 | 2 | 101
Cc1ccc(OCc2nc(SCC(=O)NCC(F)(F)F)n[nH]2)cc1 | -5 | 7 | nt
Cc1ccc(C(=O)Sc2nnc3ccccn23)cc1 | 60 | nt | 101
O=C(O)CSc1nnc(NC2CCCCC2)s1 | 11 | 1 | 98
Cc1cccc(NC(=O)c2c(NC(=O)c3ccccc3)sc3c2CCC3)c1 | nt | nt | 104
O=C(Nc1ccncc1)c1ccc(C(=O)c2ccccc2)cc1 | -9 | nt | 101
SMILES | MbtI inh | MenB inh | PV pol inh
Nc1sc2c(c1C(=O)Nc1cccc(Cl)c1)CCCCC2 | nt | -14 | 104
CCN(CC1COc2ccccc2O1)C(=O)c1cnccn1 (stereo not given) | 7 | -14 | 111
N/C(=N\OC(=O)NC1CCCCC1)c1ccc(Cl)cc1 | 0 | -17 | 99
O=C1c2ccccc2C(=O)N1CCN1CCN(Cc2ccccc2)CC1 | 2 | 11 | 102
N#CSc1cnc(NC2CCCCC2)s1 | 74* | -178 | 94
CC(C)CC(=O)Nc1nonc1-c1ccccc1 | -9 | 5 | 102
Nc1ccccc1C(=O)N1CCCCCC1 | 17 | -1 | 97
CCOc1ccc(NC(=O)CC(=O)Nc2ccc(OCC)cc2)cc1 | -1 | -5 | 97
COc1ccc(NC(=O)CC2Sc3ncnn3C2=O)cc1 (stereo not given) | 100* | nt | nt
COc1ccc(C2C(C#N)=C(N)OC3=C2C(=O)CCC3)cc1 (stereo not given) | 11 | -19 | 102
Cc1ccc(OCCn2cc(C(=O)c3cccs3)c3ccccc32)cc1 | nt | nt | 77*
S=C(SCc1ncon1)N1CCOCC1 | 92* | -5 | 96
Cc1nn(C)c2c1S(=O)(=O)N=C(N1CCOCC1)S2 | 4 | -11 | 81*
COc1ccc(NC(=O)c2ccc(N3C(=O)c4ccccc4C3=O)cc2)cc1 | 1 | -18 | 103
CS(=O)(=O)c1cccc(S(=O)(=O)N2CCSCC2)c1 | -5 | 12 | 104
OC(COCC1CC=CCC1)CN(Cc1ccccc1)Cc1ccccc1 (stereo not given) | nt | -24 | 86*
N#C/C(=C\c1ccc2c(c1)OCO2)c1ccccc1 | 4 | -11 | 100
Cc1ccc(N2C(=O)N(c3ccccc3)C(=N)C2=S)cc1Cl | 45 | 2 | 68*
CCOC(=O)c1ccc(NC(=O)c2ccc(-c3ccc(F)cc3)o2)cc1 | 40 | -30 | 102
O=C1c2ccccc2C(=O)N1CCSC1=Nc2ccccc2C2CC=NN12 (stereo not given) | -1 | 34* | 105
CCCN1CCCc2cc(CN)ccc21 | 31 | -77 | 26*
NS(=O)(=O)c1cccc(C(=O)Nc2ccc(F)cc2)c1 | -9 | 5 | 101
